{"source": "PubChem BioAssay (NCATS)", "note": "Results filed as inconclusive are left out. The source made the active and inactive calls. Unless noted, calls come from the whole dose curve; as a rule, active = well fitted inhibition curve with a large enough effect; inconclusive = small, poorly fitted or top-dose-only effect; inactive = flat fitted curve, though single readings scatter."}
{"molecular_target": "T1, Tyrosine-protein phosphatase non-receptor type substrate 1 (Homo sapiens) + Leukocyte surface antigen CD47 (Homo sapiens) (UniProt P78324+Q08722)", "T1 sequence (P78324 whole entry, looked up)": "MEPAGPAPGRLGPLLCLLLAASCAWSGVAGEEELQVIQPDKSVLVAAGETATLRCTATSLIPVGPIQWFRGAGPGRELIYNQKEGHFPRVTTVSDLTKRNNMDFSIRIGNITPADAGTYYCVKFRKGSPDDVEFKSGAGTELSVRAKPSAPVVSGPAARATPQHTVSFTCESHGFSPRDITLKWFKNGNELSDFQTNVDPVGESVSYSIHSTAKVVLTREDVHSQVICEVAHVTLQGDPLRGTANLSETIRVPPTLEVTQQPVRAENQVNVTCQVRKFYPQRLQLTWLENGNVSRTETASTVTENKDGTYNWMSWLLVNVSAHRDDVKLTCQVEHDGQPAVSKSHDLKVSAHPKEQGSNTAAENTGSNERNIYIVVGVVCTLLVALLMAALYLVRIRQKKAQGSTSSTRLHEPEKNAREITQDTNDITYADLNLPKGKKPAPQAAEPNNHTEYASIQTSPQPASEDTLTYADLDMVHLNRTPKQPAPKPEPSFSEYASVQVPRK", "T1 sequence (Q08722 whole entry, looked up)": "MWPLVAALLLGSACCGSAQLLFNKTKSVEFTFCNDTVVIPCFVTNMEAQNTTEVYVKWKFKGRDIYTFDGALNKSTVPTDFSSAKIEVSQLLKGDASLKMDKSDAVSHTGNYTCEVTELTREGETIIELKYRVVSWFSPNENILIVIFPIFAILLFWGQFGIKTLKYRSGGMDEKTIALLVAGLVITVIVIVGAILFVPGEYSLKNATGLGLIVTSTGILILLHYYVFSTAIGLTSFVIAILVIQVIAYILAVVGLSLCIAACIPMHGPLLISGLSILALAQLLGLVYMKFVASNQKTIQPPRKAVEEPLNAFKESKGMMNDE", "assay": "CD47-SIRPalpha protein protein interaction - HTRF assay qHTS validation (AID 1347058; active = well fitted curve in the direction sought with a large enough effect in the signal ratio, not every such curve was filed as active; the % refers to the signal ratio; note: 0% is about no effect)", "details": "TR-FRET HTRF CD47-His / biotin-SIRPalpha binding, ratio 665/615; series mostly up to 38.3 µM; activity change, negative = inhibition: at the top concentration", "how_it_was_run": "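TR-FRET read (Ch1/Ch2 ratio) of soluble extracellular CD47 and Avi-biotinylated SIRPalpha domains in PBS pH 7.4 with 0.05% IGEPAL; 7-point compound titration. Sequential 30 min room-temperature steps; non-biotinylated SIRPalpha as control inhibitor.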"}
{"smiles": "C[N+]1(C)C2CC(OC(=O)[C@H](CO)c3ccccc3)CC1C1OC12", "note": "(stereo not given in full)", "outcome": "inactive"}
{"smiles": "Fc1cccc(/C=N/N=C/c2cccc(F)c2)c1", "activity change, negative = inhibition": "2.01% (inactive)"}
{"smiles": "CN=c1nc(-c2ccccc2)n(-c2ccccc2)s1", "activity change, negative = inhibition": "-2.43% (inactive)"}
{"smiles": "COc1ccccc1CN[C@@H]1CCCN[C@@H]1c1ccccc1", "activity change, negative = inhibition": "1.19% (inactive)"}
{"smiles": "CC[C@H]1OC(=O)[C@H](C)C(O[C@H]2C[C@@](C)(OC)[C@@H](O)[C@H](C)O2)[C@H](C)[C@@H](OC2O[C@H](C)C[C@H](N(C)C)[C@H]2O)[C@](C)(O)C[C@@H](C)CN(C)[C@H](C)[C@@H](O)[C@]1(C)O", "note": "(stereo not given in full)", "activity change, negative = inhibition": "1.05% (inactive)"}
{"smiles": "CCOC(=O)C1=C(C)NC(C)=C(C(=O)OCC)C1c1c(F)c(F)c(F)c(F)c1F", "activity change, negative = inhibition": "-2.55% (inactive)"}
{"smiles": "COc1cc(OC)cc(-c2cc3cnc(N)nc3nc2NC(=O)NC(C)(C)C)c1", "activity change, negative = inhibition": "-4.27% (inactive)"}
{"smiles": "O=C(CCc1ccncc1)NNC(=O)N1Cc2ccccc2Oc2ccc(Cl)cc21", "activity change, negative = inhibition": "3.36% (inactive)"}
{"smiles": "Brc1cc2c(cc1[C@H]1Nc3ccccc3[C@H]3C=CC[C@H]31)OCO2", "activity change, negative = inhibition": "-0.509% (inactive)"}
{"smiles": "COc1ccc(Br)cc1S(=O)(=O)NC(=O)/C=C/c1ccccc1Cc1ccc2ccccc2c1", "activity change, negative = inhibition": "1.49% (inactive)"}
{"smiles": "CS(=O)(=O)c1ccc(-n2nc(C(F)(F)F)cc2-c2ccc(F)cc2)cc1", "activity change, negative = inhibition": "-3.64% (inactive)"}
{"smiles": "CC[C@H]1OC(=O)[C@H](C)[C@@H](O[C@H]2C[C@@](C)(OC)[C@@H](O)[C@H](C)O2)[C@H](C)[C@@H](O[C@@H]2O[C@H](C)C[C@H](NC)[C@H]2O)[C@](C)(O)C[C@@H](C)CN(C)[C@H](C)[C@@H](O)[C@]1(C)O", "activity change, negative = inhibition": "1.75% (inactive)"}
{"smiles": "S=c1[nH]c(-c2ccccc2)cn1-c1ccccc1", "activity change, negative = inhibition": "-4.2% (inactive)"}
{"smiles": "O=C1NCc2c1c1c3ccccc3[nH]c1c1[nH]c3ccccc3c21", "activity change, negative = inhibition": "-6.02% (inactive)"}
{"smiles": "CC12C(=O)OC(=O)C1(C)C1CCC2O1", "note": "(stereo not given)", "activity change, negative = inhibition": "-1.07% (inactive)"}
{"smiles": "S=C(S)OC1CC2CC1C1CCCC21", "note": "(stereo not given)", "activity change, negative = inhibition": "-2.24% (inactive)"}
{"smiles": "CO[C@H]1O[C@@H]2O[C@]3(C)CC[C@@H]4[C@@H](C)CC[C@H]([C@H]1C)[C@]24OO3", "activity change, negative = inhibition": "4.2% (inactive)"}
{"molecular_target": "T1, Tyrosine-protein phosphatase non-receptor type substrate 1 (Homo sapiens) + Leukocyte surface antigen CD47 (Homo sapiens)", "assay": "CD47-SIRPalpha protein protein interaction - Alpha assay qHTS validation (AID 1347059);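 note: bead proximity luminescence from CD47 binding SIRPalpha after compound preincubation with SIRPalpha; % is set by controls: 0 for no effect and ±100 for the full control effect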", "details": "AlphaScreen CD47-His/biotin-SIRPalpha binding, LOPAC; series mostly up to 38.3 µM; activity change, negative = inhibition: at the top concentration", "how_it_was_run": "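Biotinylated Avi-tagged SIRPalpha (25 nM) preincubated 30 min with compound, then His-tagged CD47 (12.5 nM) added 30 min; AlphaScreen with Ni-NTA acceptor and streptavidin donor beads. PBS pH 7.4, 0.05% IGEPAL, room temperature; 7-point titrations.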"}
{"smiles": "C[N+]1(C)C2CC(OC(=O)[C@H](CO)c3ccccc3)CC1C1OC12", "note": "(stereo not given in full)", "Potency": "inactive"}
{"smiles": "COc1ccc(NC(=O)/C=C/c2ccc(Cl)cc2)cc1", "activity change, negative = inhibition": "3.73% (inactive)"}
{"smiles": "Fc1cccc(/C=N/N=C/c2cccc(F)c2)c1", "activity change, negative = inhibition": "1.77% (inactive)"}
{"smiles": "CN=c1nc(-c2ccccc2)n(-c2ccccc2)s1", "activity change, negative = inhibition": "-16.2% (inactive)"}
{"smiles": "Cc1cn([C@H]2CC(N=[N+]=[N-])[C@@H](CO)O2)c(=O)[nH]c1=O", "note": "(stereo not given in full)", "activity change, negative = inhibition": "-1.8% (inactive)"}
{"smiles": "COc1ccccc1CN[C@@H]1CCCN[C@@H]1c1ccccc1", "activity change, negative = inhibition": "0.862% (inactive)"}
{"smiles": "O=c1cc(-c2ccccc2)oc2c(O)c(O)ccc12", "activity change, negative = inhibition": "-14.1% (inactive)"}
{"smiles": "CC[C@H]1OC(=O)[C@H](C)C(O[C@H]2C[C@@](C)(OC)[C@@H](O)[C@H](C)O2)[C@H](C)[C@@H](OC2O[C@H](C)C[C@H](N(C)C)[C@H]2O)[C@](C)(O)C[C@@H](C)CN(C)[C@H](C)[C@@H](O)[C@]1(C)O", "note": "(stereo not given in full)", "activity change, negative = inhibition": "0% (inactive)"}
{"smiles": "O=C(Nc1ccncc1)c1cc([N+](=O)[O-])ccc1Cl", "activity change, negative = inhibition": "-1.8% (inactive)"}
{"smiles": "CCOC(=O)C1=C(C)NC(C)=C(C(=O)OCC)C1c1c(F)c(F)c(F)c(F)c1F", "activity change, negative = inhibition": "71% (inactive)"}
{"smiles": "COc1cc(OC)cc(-c2cc3cnc(N)nc3nc2NC(=O)NC(C)(C)C)c1", "activity change, negative = inhibition": "-0.758% (inactive)"}
{"smiles": "O=C(CCc1ccncc1)NNC(=O)N1Cc2ccccc2Oc2ccc(Cl)cc21", "activity change, negative = inhibition": "1.19% (inactive)"}
{"smiles": "Brc1cc2c(cc1[C@H]1Nc3ccccc3[C@H]3C=CC[C@H]31)OCO2", "activity change, negative = inhibition": "-21.6% (inactive)"}
{"smiles": "NS(=O)(=O)c1ccc(-n2nc(C(F)(F)F)cc2-c2ccc(Cl)cc2)cc1", "activity change, negative = inhibition": "1.65% (inactive)"}
{"smiles": "COc1ccc(/C=C/c2nc(NCCCN(C)C)c3ccccc3n2)cc1", "activity change, negative = inhibition": "-2.42% (inactive)"}
{"smiles": "COc1ccc(Br)cc1S(=O)(=O)NC(=O)/C=C/c1ccccc1Cc1ccc2ccccc2c1", "activity change, negative = inhibition": "1.25% (inactive)"}
{"smiles": "N[C@H](CCCP(=O)(O)O)C(=O)O", "activity change, negative = inhibition": "2.12% (inactive)"}
{"smiles": "O=C1NC(O)=NC1(c1ccccc1)c1ccccc1", "activity change, negative = inhibition": "0% (inactive)"}
{"smiles": "O=C(c1ccc(Cl)cc1)N1CCN(c2ccc([N+](=O)[O-])c3ncccc23)CC1", "activity change, negative = inhibition": "-8.67% (inactive)"}
{"smiles": "CS(=O)(=O)c1ccc(-n2nc(C(F)(F)F)cc2-c2ccc(F)cc2)cc1", "activity change, negative = inhibition": "0.0941% (inactive)"}
{"smiles": "CC[C@H]1OC(=O)[C@H](C)[C@@H](O[C@H]2C[C@@](C)(OC)[C@@H](O)[C@H](C)O2)[C@H](C)[C@@H](O[C@@H]2O[C@H](C)C[C@H](NC)[C@H]2O)[C@](C)(O)C[C@@H](C)CN(C)[C@H](C)[C@@H](O)[C@]1(C)O", "activity change, negative = inhibition": "2.61% (inactive)"}
{"smiles": "S=c1[nH]c(-c2ccccc2)cn1-c1ccccc1", "activity change, negative = inhibition": "-20% (inactive)"}
{"smiles": "O=C1NCc2c1c1c3ccccc3[nH]c1c1[nH]c3ccccc3c21", "activity change, negative = inhibition": "-11.1% (inactive)"}
